# Experiments:
# Experiment in all cases: DAPPL (digital affinity profiling via proximity ligation, sequencing); 10 mM Tris-HCl pH 7.5, 50 mM NaCl, 1 mM DTT, 4% glycerol, room temperature, 30 min; GST-TFs on glutathione beads, 16-mer random dsDNA library, 0.1% formaldehyde crosslink after washing; high values mean tight binding
# FEV = target: T1, FEV (Homo sapiens, UniProt Q99581 1-238); settings: protein: recombinant; tags: N-terminal GST; dsDNA, one strand shown
# T1 sequence: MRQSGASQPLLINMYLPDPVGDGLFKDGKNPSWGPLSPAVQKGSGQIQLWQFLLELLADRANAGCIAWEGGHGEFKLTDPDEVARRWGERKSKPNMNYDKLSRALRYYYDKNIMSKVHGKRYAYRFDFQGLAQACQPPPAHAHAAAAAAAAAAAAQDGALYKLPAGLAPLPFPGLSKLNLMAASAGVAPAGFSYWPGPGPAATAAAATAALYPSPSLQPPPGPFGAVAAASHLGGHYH
# Method in brief: (§1)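 After expression in yeast as GST fusions, human transcription factors were bound to glutathione beads, DNA-barcoded and mixed with a tag-only sample. The pools were incubated with 200 nmole of a 16-mer random double-stranded DNA library in Tris/NaCl/DTT/glycerol buffer (30 min, room temperature), washed and crosslinked with 0.1% formaldehyde. Proximity ligation with BsaI/T4 ligase ran for 1 h at 37 °C, before PCR amplification and sequencing on an Illumina NextSeq500. Binding signal is a hexamer's read frequency for a factor divided by its frequency for the tag-only sample.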
# ETV5 = ETV5 (Homo sapiens, UniProt P41161 1-510); settings: protein: recombinant; tags: N-terminal GST; dsDNA, one strand shown
# ETV5, sequence (P41161 whole entry): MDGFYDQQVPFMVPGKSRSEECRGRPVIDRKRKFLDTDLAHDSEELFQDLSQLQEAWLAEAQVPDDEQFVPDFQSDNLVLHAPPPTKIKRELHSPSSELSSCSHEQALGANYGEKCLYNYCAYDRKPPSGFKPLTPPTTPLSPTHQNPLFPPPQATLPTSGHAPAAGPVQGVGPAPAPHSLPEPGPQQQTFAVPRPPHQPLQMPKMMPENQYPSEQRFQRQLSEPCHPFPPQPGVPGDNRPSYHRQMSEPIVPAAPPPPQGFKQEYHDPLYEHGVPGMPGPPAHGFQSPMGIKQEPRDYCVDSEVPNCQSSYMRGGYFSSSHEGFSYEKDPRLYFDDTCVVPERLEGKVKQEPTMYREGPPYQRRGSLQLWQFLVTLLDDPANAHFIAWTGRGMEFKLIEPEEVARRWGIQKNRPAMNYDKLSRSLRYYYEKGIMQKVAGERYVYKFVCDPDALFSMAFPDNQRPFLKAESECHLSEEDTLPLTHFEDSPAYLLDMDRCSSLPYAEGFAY
# Method in brief: as §1
# HSF1 = HSF1 (Homo sapiens, UniProt Q00613 1-529); settings: protein: recombinant; tags: N-terminal GST; chain copies: 3; dsDNA, one strand shown
# HSF1, sequence (Q00613 whole entry): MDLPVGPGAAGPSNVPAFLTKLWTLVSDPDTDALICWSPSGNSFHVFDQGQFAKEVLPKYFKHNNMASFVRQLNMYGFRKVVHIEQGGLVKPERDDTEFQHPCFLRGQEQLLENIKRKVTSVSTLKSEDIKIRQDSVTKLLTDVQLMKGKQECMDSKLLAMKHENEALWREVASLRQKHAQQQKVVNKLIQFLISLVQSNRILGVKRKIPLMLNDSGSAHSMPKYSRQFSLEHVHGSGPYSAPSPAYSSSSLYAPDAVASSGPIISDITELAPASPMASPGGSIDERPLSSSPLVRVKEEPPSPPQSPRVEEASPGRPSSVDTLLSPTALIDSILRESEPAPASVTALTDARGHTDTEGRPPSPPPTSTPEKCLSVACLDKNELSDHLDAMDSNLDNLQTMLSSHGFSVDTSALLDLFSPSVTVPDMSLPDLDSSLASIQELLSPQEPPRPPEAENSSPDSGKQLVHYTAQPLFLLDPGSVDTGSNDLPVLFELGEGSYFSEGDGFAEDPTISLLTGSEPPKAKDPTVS
# Method in brief: as §1
# SPIC = target: T2, SPIC (Homo sapiens, UniProt Q8N5J4 1-248); settings: protein: recombinant; tags: N-terminal GST; dsDNA, one strand shown
# T2 sequence: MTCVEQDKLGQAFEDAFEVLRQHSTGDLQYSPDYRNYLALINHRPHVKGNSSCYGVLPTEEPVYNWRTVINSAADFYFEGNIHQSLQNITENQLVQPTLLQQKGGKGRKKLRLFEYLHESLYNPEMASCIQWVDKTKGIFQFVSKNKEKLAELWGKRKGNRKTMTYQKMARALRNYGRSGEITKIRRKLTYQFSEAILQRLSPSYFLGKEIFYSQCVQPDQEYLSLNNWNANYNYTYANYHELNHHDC
# Method in brief: as §1
# ELF4 = ELF4 (Homo sapiens, UniProt Q99607 1-663); settings: protein: recombinant; tags: N-terminal GST; dsDNA, one strand shown
# ELF4, sequence (Q99607 whole entry): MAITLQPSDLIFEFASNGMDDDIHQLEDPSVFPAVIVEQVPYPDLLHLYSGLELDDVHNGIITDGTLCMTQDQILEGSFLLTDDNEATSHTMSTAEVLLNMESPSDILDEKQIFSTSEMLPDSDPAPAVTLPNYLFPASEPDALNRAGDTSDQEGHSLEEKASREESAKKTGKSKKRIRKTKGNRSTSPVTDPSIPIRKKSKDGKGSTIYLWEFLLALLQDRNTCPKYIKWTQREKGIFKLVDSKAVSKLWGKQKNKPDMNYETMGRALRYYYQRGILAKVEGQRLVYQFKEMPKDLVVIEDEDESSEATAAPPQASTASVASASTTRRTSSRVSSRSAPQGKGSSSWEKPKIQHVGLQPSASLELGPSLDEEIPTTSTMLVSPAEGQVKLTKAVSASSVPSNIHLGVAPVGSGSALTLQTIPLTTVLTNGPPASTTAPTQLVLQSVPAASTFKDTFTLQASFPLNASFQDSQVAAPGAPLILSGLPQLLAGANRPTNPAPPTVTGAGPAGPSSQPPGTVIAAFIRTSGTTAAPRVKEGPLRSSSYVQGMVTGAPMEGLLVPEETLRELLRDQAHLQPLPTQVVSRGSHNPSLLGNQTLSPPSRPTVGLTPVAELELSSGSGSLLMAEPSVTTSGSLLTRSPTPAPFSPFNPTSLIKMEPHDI
# Method in brief: as §1
# ELK4 = target: T3, ELK4 (Homo sapiens, UniProt P28324-2 1-405); settings: protein: recombinant; tags: N-terminal GST; dsDNA, one strand shown
# T3 sequence: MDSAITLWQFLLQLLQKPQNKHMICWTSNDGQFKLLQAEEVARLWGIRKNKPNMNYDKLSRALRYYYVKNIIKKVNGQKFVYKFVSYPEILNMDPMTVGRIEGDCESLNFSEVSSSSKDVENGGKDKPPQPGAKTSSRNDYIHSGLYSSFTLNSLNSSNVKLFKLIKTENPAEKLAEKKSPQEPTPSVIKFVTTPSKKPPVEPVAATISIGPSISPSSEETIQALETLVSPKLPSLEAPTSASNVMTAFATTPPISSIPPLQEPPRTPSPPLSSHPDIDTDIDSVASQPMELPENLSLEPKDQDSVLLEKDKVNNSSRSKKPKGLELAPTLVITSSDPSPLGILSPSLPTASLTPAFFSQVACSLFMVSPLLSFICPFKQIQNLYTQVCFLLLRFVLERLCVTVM
# Method in brief: as §1
# ETV2 = target: T4, ETV2 (Homo sapiens, UniProt O00321 1-342); settings: protein: recombinant; tags: N-terminal GST; dsDNA, one strand shown
# T4 sequence: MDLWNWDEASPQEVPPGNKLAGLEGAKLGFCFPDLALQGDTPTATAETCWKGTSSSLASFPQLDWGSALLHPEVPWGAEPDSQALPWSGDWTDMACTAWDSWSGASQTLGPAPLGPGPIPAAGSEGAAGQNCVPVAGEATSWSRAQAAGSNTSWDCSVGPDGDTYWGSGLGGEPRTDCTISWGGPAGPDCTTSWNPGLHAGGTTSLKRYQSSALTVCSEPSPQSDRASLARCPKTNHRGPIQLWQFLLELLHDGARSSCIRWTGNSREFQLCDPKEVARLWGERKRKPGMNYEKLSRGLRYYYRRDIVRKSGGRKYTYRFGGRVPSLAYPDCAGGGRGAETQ
# Method in brief: as §1
# ELF3 = target: T5, ELF3 (Homo sapiens, UniProt P78545 1-371); settings: protein: recombinant; tags: N-terminal GST; dsDNA, one strand shown
# T5 sequence: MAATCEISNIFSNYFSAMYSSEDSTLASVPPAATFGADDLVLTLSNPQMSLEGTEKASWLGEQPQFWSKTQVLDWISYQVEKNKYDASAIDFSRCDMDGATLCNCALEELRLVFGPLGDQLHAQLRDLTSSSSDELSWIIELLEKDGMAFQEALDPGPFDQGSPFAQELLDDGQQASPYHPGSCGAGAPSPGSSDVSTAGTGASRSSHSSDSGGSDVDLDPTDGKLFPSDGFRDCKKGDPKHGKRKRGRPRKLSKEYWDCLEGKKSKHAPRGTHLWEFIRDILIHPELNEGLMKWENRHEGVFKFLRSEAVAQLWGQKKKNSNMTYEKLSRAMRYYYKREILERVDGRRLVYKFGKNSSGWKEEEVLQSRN
# Method in brief: as §1
# CRX = CRX (Homo sapiens, UniProt O43186 1-299); settings: protein: recombinant; tags: N-terminal GST; dsDNA, one strand shown
# CRX, sequence (O43186 whole entry): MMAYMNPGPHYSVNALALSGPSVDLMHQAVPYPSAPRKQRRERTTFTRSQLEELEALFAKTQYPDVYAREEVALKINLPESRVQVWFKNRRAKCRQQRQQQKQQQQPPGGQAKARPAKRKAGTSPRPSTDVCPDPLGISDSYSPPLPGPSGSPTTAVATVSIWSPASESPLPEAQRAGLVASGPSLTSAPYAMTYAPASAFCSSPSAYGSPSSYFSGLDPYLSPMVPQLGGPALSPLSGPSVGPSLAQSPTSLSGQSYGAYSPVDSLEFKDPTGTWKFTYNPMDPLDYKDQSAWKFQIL
# Method in brief: as §1
# ETV1 = ETV1 (Homo sapiens, UniProt P50549 1-477); settings: protein: recombinant; tags: N-terminal GST; dsDNA, one strand shown
# ETV1, sequence (P50549 whole entry): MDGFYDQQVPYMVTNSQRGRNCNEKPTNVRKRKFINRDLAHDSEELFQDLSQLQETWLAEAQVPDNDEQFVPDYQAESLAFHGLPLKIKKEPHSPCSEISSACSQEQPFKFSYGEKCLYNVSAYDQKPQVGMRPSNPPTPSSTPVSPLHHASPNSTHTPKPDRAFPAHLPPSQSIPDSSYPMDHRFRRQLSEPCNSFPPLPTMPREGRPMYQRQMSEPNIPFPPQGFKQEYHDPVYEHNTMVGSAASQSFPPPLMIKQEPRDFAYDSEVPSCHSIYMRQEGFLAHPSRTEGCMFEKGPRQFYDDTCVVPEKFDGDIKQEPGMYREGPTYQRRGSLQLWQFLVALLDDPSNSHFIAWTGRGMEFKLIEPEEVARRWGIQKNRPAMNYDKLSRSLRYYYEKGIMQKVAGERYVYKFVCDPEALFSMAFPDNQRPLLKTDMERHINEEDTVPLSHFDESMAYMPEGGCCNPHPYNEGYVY
# Method in brief: as §1
# ERF = target: T6, ERF (Homo sapiens, UniProt P50548 1-548); settings: protein: recombinant; tags: N-terminal GST; dsDNA, one strand shown
# T6 sequence: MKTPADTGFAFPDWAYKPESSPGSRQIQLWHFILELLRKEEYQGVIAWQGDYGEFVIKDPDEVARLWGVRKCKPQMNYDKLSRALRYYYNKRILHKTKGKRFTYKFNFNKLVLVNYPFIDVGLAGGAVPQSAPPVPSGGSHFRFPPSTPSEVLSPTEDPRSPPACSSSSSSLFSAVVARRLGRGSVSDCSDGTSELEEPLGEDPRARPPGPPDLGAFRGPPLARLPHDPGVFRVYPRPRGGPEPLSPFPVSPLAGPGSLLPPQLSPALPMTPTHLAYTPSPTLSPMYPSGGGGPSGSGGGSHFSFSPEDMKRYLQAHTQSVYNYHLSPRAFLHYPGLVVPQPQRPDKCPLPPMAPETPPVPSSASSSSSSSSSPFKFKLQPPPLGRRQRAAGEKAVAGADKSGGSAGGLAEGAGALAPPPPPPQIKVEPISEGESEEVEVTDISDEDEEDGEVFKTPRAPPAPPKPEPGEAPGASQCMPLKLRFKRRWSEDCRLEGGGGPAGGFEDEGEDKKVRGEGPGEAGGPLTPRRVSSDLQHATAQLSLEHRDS
# Method in brief: as §1
# ETV3L = target: T7, ETV3L (Homo sapiens, UniProt Q6ZN32 1-361); settings: protein: recombinant; tags: N-terminal GST; dsDNA, one strand shown
# T7 sequence: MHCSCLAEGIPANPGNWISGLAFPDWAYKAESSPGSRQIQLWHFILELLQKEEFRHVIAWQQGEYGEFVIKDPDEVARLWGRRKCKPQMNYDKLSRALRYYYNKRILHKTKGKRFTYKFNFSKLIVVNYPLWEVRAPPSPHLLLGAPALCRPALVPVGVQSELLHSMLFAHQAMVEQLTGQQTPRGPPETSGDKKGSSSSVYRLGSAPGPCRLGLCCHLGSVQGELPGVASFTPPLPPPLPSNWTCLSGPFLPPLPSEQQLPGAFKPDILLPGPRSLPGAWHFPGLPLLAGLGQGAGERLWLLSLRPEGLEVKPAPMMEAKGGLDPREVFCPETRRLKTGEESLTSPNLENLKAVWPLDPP
# Method in brief: as §1
# ETS2 = target: T8, ETS2 (Homo sapiens, UniProt P15036 1-469); settings: protein: recombinant; tags: N-terminal GST; dsDNA, one strand shown
# T8 sequence: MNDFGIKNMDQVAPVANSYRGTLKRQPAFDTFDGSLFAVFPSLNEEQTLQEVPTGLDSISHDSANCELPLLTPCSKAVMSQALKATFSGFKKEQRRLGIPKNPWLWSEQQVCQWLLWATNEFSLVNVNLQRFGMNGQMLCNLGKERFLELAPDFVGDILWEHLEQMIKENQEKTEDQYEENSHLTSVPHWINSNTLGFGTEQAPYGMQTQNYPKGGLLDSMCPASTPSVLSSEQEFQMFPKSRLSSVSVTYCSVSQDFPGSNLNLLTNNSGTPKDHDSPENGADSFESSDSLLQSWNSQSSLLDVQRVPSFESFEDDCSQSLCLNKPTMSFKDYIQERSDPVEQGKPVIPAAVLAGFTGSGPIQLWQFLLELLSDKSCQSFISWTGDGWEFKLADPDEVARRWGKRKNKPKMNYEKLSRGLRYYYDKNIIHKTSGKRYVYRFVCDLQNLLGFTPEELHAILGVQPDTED
# Method in brief: as §1
# SPDEF = target: T9, SPDEF (Homo sapiens, UniProt O95238 1-335); settings: protein: recombinant; tags: N-terminal GST; dsDNA, one strand shown
# T9 sequence: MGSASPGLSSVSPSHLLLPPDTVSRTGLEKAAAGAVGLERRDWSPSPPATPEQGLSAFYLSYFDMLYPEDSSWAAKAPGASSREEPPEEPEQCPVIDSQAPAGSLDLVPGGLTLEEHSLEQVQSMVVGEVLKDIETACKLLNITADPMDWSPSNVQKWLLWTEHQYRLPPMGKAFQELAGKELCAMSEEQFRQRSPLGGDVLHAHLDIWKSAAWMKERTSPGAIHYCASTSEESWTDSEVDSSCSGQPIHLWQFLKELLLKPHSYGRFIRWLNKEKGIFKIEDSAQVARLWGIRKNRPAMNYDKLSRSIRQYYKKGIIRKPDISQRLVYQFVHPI
# Method in brief: as §1
# ETV7 = target: T10, ETV7 (Homo sapiens, UniProt Q9Y603 1-341); settings: protein: recombinant; tags: N-terminal GST; dsDNA, one strand shown
# T10 sequence: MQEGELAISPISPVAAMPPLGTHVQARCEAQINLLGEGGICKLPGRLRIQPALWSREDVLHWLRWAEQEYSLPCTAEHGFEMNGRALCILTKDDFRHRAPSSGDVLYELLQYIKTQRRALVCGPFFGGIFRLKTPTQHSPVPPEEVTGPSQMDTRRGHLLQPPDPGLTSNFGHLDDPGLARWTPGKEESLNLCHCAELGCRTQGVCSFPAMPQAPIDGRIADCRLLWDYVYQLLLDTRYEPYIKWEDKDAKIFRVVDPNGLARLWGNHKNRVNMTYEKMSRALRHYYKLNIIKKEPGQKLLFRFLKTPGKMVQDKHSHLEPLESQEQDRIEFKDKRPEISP
# Method in brief: as §1
# ELF5 = target: T11, ELF5 (Homo sapiens, UniProt Q9UKW6-2 1-255); settings: protein: recombinant; tags: N-terminal GST; dsDNA, one strand shown
# T11 sequence: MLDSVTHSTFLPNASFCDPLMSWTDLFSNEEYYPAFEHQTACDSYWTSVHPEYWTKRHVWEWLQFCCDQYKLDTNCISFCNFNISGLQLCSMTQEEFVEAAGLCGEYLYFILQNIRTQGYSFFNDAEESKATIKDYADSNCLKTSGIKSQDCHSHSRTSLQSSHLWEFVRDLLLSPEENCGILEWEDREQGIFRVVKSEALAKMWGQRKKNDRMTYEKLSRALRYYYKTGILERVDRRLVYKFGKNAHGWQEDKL
# Method in brief: as §1
# ETV3 = target: T12, ETV3 (Homo sapiens, UniProt P41162-2 1-143); settings: protein: recombinant; tags: N-terminal GST; dsDNA, one strand shown
# T12 sequence: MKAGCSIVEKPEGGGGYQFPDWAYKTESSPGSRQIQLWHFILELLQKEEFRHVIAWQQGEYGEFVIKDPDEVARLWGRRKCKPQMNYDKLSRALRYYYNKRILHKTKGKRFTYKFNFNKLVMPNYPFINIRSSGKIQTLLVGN
# Method in brief: as §1
# ETV6 = ETV6 (Homo sapiens, UniProt P41212 1-452); settings: protein: recombinant; tags: N-terminal GST; dsDNA, one strand shown
# ETV6, sequence (P41212 whole entry): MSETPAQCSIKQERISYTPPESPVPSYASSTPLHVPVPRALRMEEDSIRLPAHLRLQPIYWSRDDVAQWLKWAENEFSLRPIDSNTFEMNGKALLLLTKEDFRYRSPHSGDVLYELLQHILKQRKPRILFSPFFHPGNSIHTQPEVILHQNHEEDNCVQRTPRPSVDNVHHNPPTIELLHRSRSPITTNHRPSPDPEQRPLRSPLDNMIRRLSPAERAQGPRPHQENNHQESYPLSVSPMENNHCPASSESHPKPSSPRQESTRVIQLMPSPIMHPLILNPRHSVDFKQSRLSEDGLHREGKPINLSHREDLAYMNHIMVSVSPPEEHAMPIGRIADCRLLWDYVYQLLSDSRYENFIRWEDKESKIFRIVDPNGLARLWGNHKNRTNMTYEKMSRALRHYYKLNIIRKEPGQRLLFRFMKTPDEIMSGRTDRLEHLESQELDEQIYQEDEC
# Method in brief: as §1
sequence,measurement,setting,value
TATAGG,binding signal,FEV,"1.15 fold enrichment (6-mer frequency, TF over GST control)"
same,binding signal,ETV5,"1.24 fold enrichment (6-mer frequency, TF over GST control)"
same,binding signal,HSF1,"1.2 fold enrichment (6-mer frequency, TF over GST control)"
same,binding signal,SPIC,"1.34 fold enrichment (6-mer frequency, TF over GST control)"
same,binding signal,ELF4,"1.05 fold enrichment (6-mer frequency, TF over GST control)"
same,binding signal,ELK4,"1.14 fold enrichment (6-mer frequency, TF over GST control)"
same,binding signal,ETV2,"1.26 fold enrichment (6-mer frequency, TF over GST control)"
same,binding signal,ELF3,"1.19 fold enrichment (6-mer frequency, TF over GST control)"
same,binding signal,CRX,"1.42 fold enrichment (6-mer frequency, TF over GST control)"
same,binding signal,ETV1,"1.13 fold enrichment (6-mer frequency, TF over GST control)"
same,binding signal,ERF,"1.18 fold enrichment (6-mer frequency, TF over GST control)"
same,binding signal,ETV3L,"1.14 fold enrichment (6-mer frequency, TF over GST control)"
same,binding signal,ETS2,"1.13 fold enrichment (6-mer frequency, TF over GST control)"
same,binding signal,SPDEF,"1.19 fold enrichment (6-mer frequency, TF over GST control)"
same,binding signal,ETV7,"1.22 fold enrichment (6-mer frequency, TF over GST control)"
same,binding signal,ELF5,"1.23 fold enrichment (6-mer frequency, TF over GST control)"
same,binding signal,ETV3,"1.17 fold enrichment (6-mer frequency, TF over GST control)"
same,binding signal,ETV6,"1.11 fold enrichment (6-mer frequency, TF over GST control)"

# Source: PMC7862700, “An all-to-all approach to the identification of sequence-specific readers for epigenetic DNA modifications on cytosine”
